# Assay results reported in PubChem BioAssay (NCATS).
# Inconclusive results are not listed. Where a call stands in place of a potency, no number is given. Active and inactive are the calls of the source. Unless noted, calls follow the shape of the dose curve; as a rule, active = well fitted curve in the direction sought with a large enough effect; inconclusive = small, poorly fitted or top-dose-only effect, or another doubt; inactive = no such curve, though single readings can be large; an effect the other way counts as inactive or inconclusive.
# Columns and labels:
# [1] = qHTS profiling for inhibitors of Plasmodium falciparum (3D7) proliferation (AID 743322);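 also: infected erythrocytes exposed to compound for 72 h before lysis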; conditions: P. falciparum 3D7 proliferation; at 28.7 µM (top of the series)
# Method in brief: (§1)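 Parasite DNA was quantified by SYBR Green I fluorescence (ex 485, em 535 nm) after overnight lysis in saponin/Triton buffer at room temperature. Cultures at 0.3% parasitemia and 2.5% hematocrit were first exposed to compound for 72 h at 37 C; signals were normalised to artemisinin (0.29 uM) and vehicle wells.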
# [2] = qHTS profiling for inhibitors of Plasmodium falciparum (DD2) proliferation (AID 743323; call rule not given here); conditions: lower = more inhibition; at 28.7 µM (top of the series)
# Method in brief: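 SYBR Green fluorescence (ex 485, em 535 nm) of lysed cultures gives parasite DNA content; wells normalized to artemisinin (0.29 uM) and DMSO controls. Infected red cells: 0.3% parasitemia, 2.5% hematocrit, 72 h, 37 C.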
# [3] = qHTS profiling for inhibitors of Plasmodium falciparum (HB3) proliferation (AID 743324); conditions: Plasmodium falciparum HB3 blood-stage proliferation; at 28.7 µM (top of the series)
# Method in brief: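 SYBR Green fluorescence (485 ex/535 em) of lysed cultures, incubated overnight at room temperature in the dark, quantifies parasite DNA. Infected erythrocytes at 0.3% parasitemia and 2.5% hematocrit were exposed 72 h; values normalized to DMSO and 0.29 uM artemisinin controls.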
# [4] = qHTS profiling of the MIPE4 collection as inhibitors of Plasmodium falciparum (3D7) proliferation (AID 743344; call rule not given here); conditions: P. falciparum 3D7 in erythrocytes, SYBR Green DNA fluorescence, 72 h; at 28.5 µM (top of the series)
# Method in brief: as §1
# [5] = qHTS profiling of the MIPE4 collection as inhibitors of Plasmodium falciparum (DD2) proliferation (AID 743345; call rule not given here); conditions: P. falciparum Dd2 in erythrocytes, SYBR Green DNA, 72 h; at 28.5 µM (top of the series)
# Method in brief: as §1
# [6] = qHTS profiling of the MIPE4 collection as inhibitors of Plasmodium falciparum (DD2) proliferation (Rep 2) (AID 743346; call rule not given here); conditions: P. falciparum Dd2 in erythrocytes, SYBR Green DNA, 72 h; at 28.5 µM (top of the series)
# Method in brief: as §1
# [7] = qHTS profiling of the MIPE4 collection as inhibitors of Plasmodium falciparum (HB3) proliferation (AID 743347; call rule not given here); conditions: P. falciparum HB3 in erythrocytes, SYBR Green DNA, 72 h; at 28.5 µM (top of the series)
# Method in brief: as §1
# [8] = qHTS for Inhibitors of the vitamin D receptor (VDR): Hit Validation using a Texas Red Assay (AID 602201); conditions: VDR coregulator binding, Texas Red fluorescence polarization; agonist-bound VDR ligand-binding domain; also: potency is read from the fitted curve at half-maximal effect
# Method in brief: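 Fluorescence polarization (Ex 595/Em 615 nm) of Texas Red (7 nM) with 1.5 uM VDR-LBD and LG19078 (final concentrations). Compounds were incubated for 2 hours at room temperature.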
# [9] = target: Cytochrome P450 2D6 (Homo sapiens) (UniProt P10635); test: qHTS Assay for Inhibitors and Substrates of Cytochrome P450 2D6 (AID 891); also: potency is read from the fitted curve at half-maximal effect; nearly all actives have a fitted effect of over 60% in size
# Method in brief: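 Luminescent read-out of luciferin formed by 5 nM human CYP2D6 demethylating 30 uM Luciferin-ME EGE (Km level) over 60 min at room temperature after NADPH regeneration addition. Data normalized to full inhibition by 1.43 uM quinidine.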
# [10] = qHTS Assay for Identification of Small Molecule Agonists for Thrombopoietin (TPO) Signaling Pathway (AID 917)
# Method in brief: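 Cell-based luciferase reporter screen. Mouse Ba/F3 line stably expressing human TPO receptor; IL-3 removed overnight before plating. Co-treatment with compound and EC50 TPO (26 pM), 24 hrs at 37 C, then luminescence.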
# [11] = target: Muscarinic acetylcholine receptor M1 (Rattus norvegicus) (UniProt P08482); test: qHTS Assay for Antagonists of Acetylcholine Muscarinic M1 Receptor: Kinetic Measurement of Intracellular Calcium Response (AID 943);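 also: Fluo-4 calcium signal as peak divided by basal fluorescence over 4 min; nearly all actives have a fitted effect of over 75% in size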
# Method in brief: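 Read-out: peak over basal Fluo-4 fluorescence, kinetic at 1 Hz for 4 min after EC80 carbachol (100 nM final). Rat M1-CHO cells, dye loaded 1 h at 37C, compound added 10 min before agonist.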
# [12] = Validation of Assay for Modulators of Lamin A Splicing (AID 1459; active = well fitted curve in the direction sought with a large enough effect in the signal ratio; the % refers to the signal ratio;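 also: cells exposed to compound for two days before reading; ratio rise marks activators and ratio drop marks inhibitors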)
# Method in brief: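 HeLa S3 lamin A-EGFP/DsRed2 stable clone, 600 cells/well, Opti-MEM 2% FBS; compounds by pin tool; 48 hrs, 37 °C/5% CO2; Acumen 488 nm scan, objects 10-100 um; GFP/RFP intensity ratio.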
# [13] = target: DNA repair nuclease/redox regulator APEX1 (Homo sapiens) (UniProt P27695); test: qHTS Validation Assay for Inhibitors of the Human Apurinic/apyrimidinic Endonuclease 1 (APE1) (AID 1705; also: potency is read from the fitted curve at half-maximal effect)
# Method in brief: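 qHTS, 1536-well. APE1 + cpd 15 min RT → 50 nM TAMRA/BHQ-2 THF-abasic dsDNA substrate → kinetic fluorescence, 3 reads/60 s; delta(read3−read1) = reaction progress. No-enzyme buffer = negative control.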
# [14] = Counterscreen for APE1 Inhibitors: Fluorescent Dye Displacement Validation Assay (AID 1707); also: potency is read from the fitted curve at half-maximal effect
# Method in brief: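 Signal: ThO fluorescence (ex 480 nm/em 540 nm) on binding 50 nM dsDNA; displacement by test compound reduces it. Conditions: 250 nM dye, 50 mM Tris-HCl pH7.5, 2 mM MgCl2, 50mM NaCl, 0.01% Tween-20.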
# [15] = target: Rap guanine nucleotide exchange factor 3 (Homo sapiens) (UniProt O95398); test: Confirmatory qHTS for agonist of cAMP-regulated guanine nucleotide exchange factor 3 (EPAC1) (AID 1645881);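 also: EPAC1 catalysed release of BODIPY-GDP from Rap1B seen as fluorescence loss; nearly all actives have a fitted effect of over 75% in size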
# [16] = Primary qHTS for small molecule stabilizers of the endoplasmic reticulum resident proteome: Secreted ER Calcium Modulated Protein (SERCaMP) assay (AID 1508630)
# Method in brief: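 The SH-SY5Y reporter protocol was run at 3 concentrations up to 38.3 uM (primary) or 11 concentrations (follow-up): 16 h compound, 100 nM thapsigargin for 4 h, then extracellular luciferase luminescence.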
# [17] = system: Zika virus NS2B-NS3 protease (unlinked complex); test: Primary screen GU Rhodamine qHTS for Zika virus inhibitors: Unlinked NS2B-NS3 protease assay (AID 1347159); also: nearly all actives have a fitted effect of over 60% in size; also: potency is read from the fitted curve at half-maximal effect
# Method in brief: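 Buffer 10 mM Tris-HCl pH 8.0, 0.01% Tween 20. Unlinked protease 25 nM; compound preincubation 15 min, RT, protected from light. Substrate Rhod110, 1.5 microM; ~15% conversion in 15 min.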
# [18] = target: Phospholipid hydroperoxide glutathione peroxidase GPX4 (Homo sapiens) (UniProt P36969); test: Primary qHTS Assay for Inhibitors of Recombinant Selenoprotein Glutathione Peroxidase 4 (GPX4) (AID 1845192); conditions: outcome: dose series up to 50 µM unless noted; also: nearly all actives have a fitted effect of over 65% in size
# Method in brief: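 qHTS, GR-coupled: GPX4 200 nM + cpd 30 min RT → GSH 1 mM, NADPH 0.5 mM, GR 100 nM → CHP 0.5 mM start; fluor 340/450 at t0 and t15 min; no-enzyme wells as control.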
# [19] = target: Luciferin 4-monooxygenase (Photinus pyralis) (UniProt P08659); test: Primary firefly luciferase (FLuc) qHTS assay for identification of artifact compounds. (AID 1845220); also: nearly all actives have a fitted effect of over 60% in size
# Method in brief: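 In this counter-screen for luciferase artifacts, test compounds met substrate (10 uM each luciferin and ATP) before 10 nM enzyme started the reaction. Light output was measured 5 min later.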
# [20] = Primary fluorescence-based thiol-reactive (MSTI) qHTS assay for identification of artifact compounds. (AID 1845221);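 also: thiol-reactive compounds lower the probe fluorescence signal; nearly all actives have a fitted effect of over 65% in size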
# Method in brief: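 MSTI probe at 4 uM final in 2% DMSO/PBS pH 7.4; compounds, 1 h at room temperature in dark. Fluorescence Ex/Em 525/598 nm, normalised to Acetyl-MSTI and MSTI, fitted to 4-parameter Hill.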
# Sequence of Phospholipid hydroperoxide glutathione peroxidase GPX4 (Homo sapiens) (P36969 whole entry, looked up): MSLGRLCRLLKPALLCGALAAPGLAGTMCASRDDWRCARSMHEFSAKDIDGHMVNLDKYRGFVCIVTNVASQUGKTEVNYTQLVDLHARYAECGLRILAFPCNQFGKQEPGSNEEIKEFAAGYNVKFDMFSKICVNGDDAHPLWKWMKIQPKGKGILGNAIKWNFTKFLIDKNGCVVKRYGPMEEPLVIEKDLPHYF
# Sequence of Rap guanine nucleotide exchange factor 3 (Homo sapiens) (O95398 whole entry, looked up): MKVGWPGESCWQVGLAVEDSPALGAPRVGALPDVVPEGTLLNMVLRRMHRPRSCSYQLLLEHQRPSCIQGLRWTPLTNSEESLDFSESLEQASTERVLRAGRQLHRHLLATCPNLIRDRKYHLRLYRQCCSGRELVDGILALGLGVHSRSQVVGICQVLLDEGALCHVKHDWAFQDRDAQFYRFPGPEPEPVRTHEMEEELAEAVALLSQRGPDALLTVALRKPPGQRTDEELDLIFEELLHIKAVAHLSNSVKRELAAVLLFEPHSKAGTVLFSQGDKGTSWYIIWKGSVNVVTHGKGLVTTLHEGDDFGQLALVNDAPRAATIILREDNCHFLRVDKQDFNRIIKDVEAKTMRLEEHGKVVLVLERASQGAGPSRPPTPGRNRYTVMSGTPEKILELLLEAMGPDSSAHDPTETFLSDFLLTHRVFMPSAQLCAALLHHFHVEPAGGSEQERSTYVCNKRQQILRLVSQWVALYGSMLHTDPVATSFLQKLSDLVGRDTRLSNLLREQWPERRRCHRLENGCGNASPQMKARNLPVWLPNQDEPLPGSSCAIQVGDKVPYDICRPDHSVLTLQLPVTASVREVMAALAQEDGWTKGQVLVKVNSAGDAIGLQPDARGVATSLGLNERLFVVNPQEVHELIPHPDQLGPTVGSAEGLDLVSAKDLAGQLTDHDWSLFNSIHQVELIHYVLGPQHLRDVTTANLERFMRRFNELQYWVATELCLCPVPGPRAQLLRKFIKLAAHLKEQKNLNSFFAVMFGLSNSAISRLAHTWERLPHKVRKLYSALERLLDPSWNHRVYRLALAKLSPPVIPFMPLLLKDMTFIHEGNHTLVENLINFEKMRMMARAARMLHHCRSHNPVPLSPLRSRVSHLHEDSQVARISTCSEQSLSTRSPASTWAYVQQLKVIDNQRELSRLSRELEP
# Sequence of DNA repair nuclease/redox regulator APEX1 (Homo sapiens) (P27695 whole entry, looked up): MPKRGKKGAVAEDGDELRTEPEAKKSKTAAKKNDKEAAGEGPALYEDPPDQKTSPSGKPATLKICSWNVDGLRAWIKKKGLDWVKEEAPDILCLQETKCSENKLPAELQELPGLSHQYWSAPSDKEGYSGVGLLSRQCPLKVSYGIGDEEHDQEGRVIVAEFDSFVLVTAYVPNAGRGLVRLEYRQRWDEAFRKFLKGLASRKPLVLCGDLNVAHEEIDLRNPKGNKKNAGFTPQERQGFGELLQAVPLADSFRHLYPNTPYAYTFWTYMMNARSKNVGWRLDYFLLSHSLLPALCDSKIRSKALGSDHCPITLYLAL
# Sequence of Cytochrome P450 2D6 (Homo sapiens) (P10635 whole entry, looked up): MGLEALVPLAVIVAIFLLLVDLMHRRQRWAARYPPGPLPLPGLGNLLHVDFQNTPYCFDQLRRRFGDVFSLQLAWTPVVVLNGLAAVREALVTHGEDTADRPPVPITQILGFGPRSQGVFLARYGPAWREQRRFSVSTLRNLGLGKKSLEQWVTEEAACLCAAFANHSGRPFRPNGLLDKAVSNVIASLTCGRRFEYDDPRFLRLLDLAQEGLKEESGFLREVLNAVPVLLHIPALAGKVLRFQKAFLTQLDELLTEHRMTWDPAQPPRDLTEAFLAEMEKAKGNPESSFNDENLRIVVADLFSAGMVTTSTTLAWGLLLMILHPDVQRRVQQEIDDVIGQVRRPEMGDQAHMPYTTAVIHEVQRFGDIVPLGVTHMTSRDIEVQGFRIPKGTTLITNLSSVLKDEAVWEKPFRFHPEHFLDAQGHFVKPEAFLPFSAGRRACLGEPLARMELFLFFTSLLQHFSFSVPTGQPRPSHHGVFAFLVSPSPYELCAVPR
# Sequence of Muscarinic acetylcholine receptor M1 (Rattus norvegicus) (P08482 whole entry, looked up): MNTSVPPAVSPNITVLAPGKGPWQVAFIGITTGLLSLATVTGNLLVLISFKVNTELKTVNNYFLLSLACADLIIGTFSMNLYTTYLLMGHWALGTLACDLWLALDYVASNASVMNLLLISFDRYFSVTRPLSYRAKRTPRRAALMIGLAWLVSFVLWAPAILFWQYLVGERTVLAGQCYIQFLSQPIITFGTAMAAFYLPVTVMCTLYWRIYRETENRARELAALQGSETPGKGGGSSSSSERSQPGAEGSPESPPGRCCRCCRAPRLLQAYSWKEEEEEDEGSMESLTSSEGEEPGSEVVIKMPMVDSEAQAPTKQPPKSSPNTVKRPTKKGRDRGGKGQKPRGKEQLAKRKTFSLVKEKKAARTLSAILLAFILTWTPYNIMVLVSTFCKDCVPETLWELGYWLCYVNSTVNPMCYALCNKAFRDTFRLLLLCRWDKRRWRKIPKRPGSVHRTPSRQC
compound,measurement,setting,value
CC(C)N=C(N)N=C(N)Nc1ccc(Cl)cc1,remaining parasite growth % (stronger effect = lower value),[1],-0.519%
same,"activity, percent of control",[2],0.237%
same,"remaining proliferation (% of control), lower = more inhibition",[3],0.187%
same,"parasite growth, % of DMSO control",[4],5.61%
same,"parasite growth remaining, % of DMSO control (lower = more inhibition)",[5],7.67%
same,"parasite growth, % of control (lower = inhibition)",[6],12.7%
same,"growth, % of control",[7],3.71%
COc1cc2c(cc1OC)-c1cc3nc4ccccc4nc3n1C(C)(C)C2,Potency,[8],12.6 µM (active)
CNc1ncnc2c1ncn2[C@H]1C[C@H](OP(=O)(O)O)[C@H](COP(=O)(O)O)O1,Potency,[9],5.01 µM (active)
C[C@@H]1CNCCN1S(=O)(=O)c1cccc2cnccc12,Potency,[10],inactive
same,Potency,[11],inactive
O=C(Nc1cc(C(=O)Nc2ccc(S(=O)(=O)O)cc2S(=O)(=O)O)cc(C(=O)Nc2ccc(S(=O)(=O)O)cc2S(=O)(=O)O)c1)Nc1cc(C(=O)Nc2ccc(S(=O)(=O)O)cc2S(=O)(=O)O)cc(C(=O)Nc2ccc(S(=O)(=O)O)cc2S(=O)(=O)O)c1,outcome,[12],inactive
same,Potency,[13],2.51 µM (active)
same,Potency,[14],4.47 µM (active)
O=C(Nc1ccccc1C(=O)OCc1cc(=O)n2c3c(sc2n1)CCCC3)c1ccc(F)cc1,outcome,[15],inactive
O=C(Nc1ccc(C(=O)Nc2ccc(C(=O)Nc3ccc(S(=O)(=O)O)c4cc(S(=O)(=O)O)cc(S(=O)(=O)O)c34)cc2)cc1)Nc1ccc(C(=O)Nc2ccc(C(=O)Nc3ccc(S(=O)(=O)O)c4cc(S(=O)(=O)O)cc(S(=O)(=O)O)c34)cc2)cc1,Potency,[16],inactive
COc1ccc(NS(=O)(=O)c2ccc3c(c2)[C@H]2C=CC[C@H]2[C@@H](c2ccc(C(=O)O)cc2)N3)cc1,outcome,[15],inactive
O=C(CCCCCCC(=O)Nc1ccc(C2OC(CSc3nc(-c4ccccc4)c(-c4ccccc4)o3)CC(c3ccc(CO)cc3)O2)cc1)NO (stereo unspecified),Potency,[17],39.8 µM (active)
same,Potency,[18],inactive
same,Potency,[19],inactive
same,Potency,[20],inactive
C/C=C/C[C@@H](C)[C@@H](O)[C@H]1C(=O)N[C@@H](CC)C(=O)N(C)CC(=O)N(C)[C@@H](CC(C)C)C(=O)N[C@@H](C(C)C)C(=O)N(C)[C@@H](CC(C)C)C(=O)N[C@@H](C)C(=O)N[C@H](C)C(=O)N(C)[C@@H](CC(C)C)C(=O)N(C)[C@@H](CC(C)C)C(=O)N(C)[C@H](C(C)C)C(=O)N1C,Potency,[17],inactive
same,Potency,[18],inactive
same,Potency,[19],inactive
same,Potency,[20],inactive
C=C1c2c(Cl)ccc(O)c2C(O)=C2C(=O)[C@]3(O)C(O)=C(C(N)=O)C(=O)[C@@H](N(C)C)[C@@H]3[C@@H](O)C12 (stereo partly specified),Potency,[16],inactive
